{
  "source": "PubChem BioAssay (NCI)",
  "note": "Compounds without any hit were thinned out: in the full panel of roughly 83,000, 20% have a hit.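 The endpoint reported here, percent growth, reads 100 for growth as untreated, 0 for no net growth and -100 for all cells dead.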 A number with no mark means an inactive call. Calls of active or inactive are those of the source. The calls were made as follows: active = growth percent below 10; inactive = the rest.",
  "data": [
    {"tested_on": "MDA-MB-468 breast", "experiment": "NCI-60 one-dose screen, 48 h (100 = growth as untreated, 0 = no growth, -100 = all killed)", "details": "10 µM unless noted", "values": [
      {"molecule": "Cc1cc(C(=O)O)c(N)c(C)n1", "growth": "120%"},
      {"molecule": "CC(C)(C)n1cc(-c2ccnc(NCCCNS(=O)(=O)c3ccc(F)cc3)c2)c(-c2cccc(O)c2)n1", "growth": "24.3%"},
      {"molecule": "Cc1cccc2c(N)c3ccccc3nc12", "growth": "-60.5% (active)"},
      {"molecule": "COc1cccc2c1O/C(=C\\c1ccc([N+](=O)[O-])s1)C2=O", "growth": "14.5%"},
      {"molecule": "COc1cc(-c2nn(-c3ccc(C)cc3)cc2C(=O)O)ccc1O", "growth": "121%"},
      {"molecule": "CCN1CCN(S(=O)(=O)c2oc(-c3ccc(Cl)cc3)nc2C#N)CC1", "growth": "24%"},
      {"molecule": "Cn1cc(-c2csc(-c3c[nH]c4ncccc34)n2)c2cc(F)cnc21", "growth": "-16% (active)"},
      {"molecule": "c1ccc2oc(-c3cnc4nonc4n3)cc2c1", "growth": "98.9%"},
      {"molecule": "COc1ccc(N2C(=O)c3cc(OC)c(OC)cc3NC2SCc2ccccc2)cc1", "note": "(stereo unspecified)", "growth": "108%"},
      {"molecule": "C[C@]12CC[C@@H]3c4ccc(O)cc4CC[C@H]3[C@@H]1C[C@H](O)C2", "growth": "73.7%"},
      {"molecule": "O=C(C[P+](c1ccccc1)(c1ccccc1)c1ccccc1)c1ccccc1", "growth": "103%"},
      {"molecule": "CCN1CCN(C(=O)[C@@]2(C)CC[C@]3(C)CC[C@]4(C)C(=CC(=O)[C@@H]5[C@@]6(C)CC[C@H](OCCC#N)C(C)(C)[C@@H]6CC[C@]54C)[C@@H]3C2)CC1", "growth": "90.9%"},
      {"molecule": "COc1nc2c(c(=O)[nH]1)C(c1ccc(Oc3ccnc4cc(Cl)ccc34)c(OC)c1)C=C(c1cc(OC)c(OC)c(OC)c1)N2", "note": "(stereo unspecified)", "growth": "92.1%"},
      {"molecule": "CCN(CC)c1cc(N)c(Cc2c(N)cc(N(CC)CC)cc2Cl)c(Cl)c1", "growth": "-15.8% (active)"},
      {"molecule": "CNC(=O)Nc1ccc(-c2ccc3ncnc(Nc4cccc(Cl)c4)c3c2)cc1", "growth": "-29.2% (active)"},
      {"molecule": "COc1cc(NS(C)(=O)=O)ccc1Nc1c2ccc(Cl)cc2nc2c(OC)cccc12", "growth": "-34.1% (active)"},
      {"molecule": "Cc1cc(=O)n2nc(-c3cn(C)c4ccc(Cl)cc34)sc2n1", "growth": "-42.5% (active)"},
      {"molecule": "Cc1cccc(NC2=C(C#N)C(=O)NC3(CCCC3)S2)c1", "growth": "101%"},
      {"molecule": "CC(=O)/C(=C/c1ccc(-c2ccccc2)cc1)C(=O)c1ccccc1", "growth": "92.2%"},
      {"molecule": "Cc1ccc2c(-n3nc(C#N)c(C#N)c3N)cc(=O)[nH]c2c1", "growth": "92.6%"},
      {"molecule": "O=c1[nH]c2c3ccncc3cc(-c3cccc(Cl)c3)c2c2cnccc12", "growth": "42.1%"},
      {"molecule": "Cc1sc2nc(NCc3ccccc3Cl)[nH]c(=O)c2c1C", "growth": "101%"},
      {"molecule": "CCN1CCCC1CNC(=O)c1ncc(-c2ccc(C(F)(F)F)cc2)c(NC2CCCCCC2)n1", "note": "(stereo unspecified)", "growth": "80.8%"},
      {"molecule": "O=C1C(c2c[nH]c3ccccc23)=C(c2coc3cc(Br)ccc23)C(=O)N1O", "growth": "91.6%"},
      {"molecule": "COc1ccc(/C=N\\NC(=O)c2ccncc2)cc1O", "growth": "92.8%"},
      {"molecule": "CSc1nc(Nc2ccc(S(=O)(=O)Nc3ccon3)cc2)c(C#N)c(-c2ccc(Cl)cc2)n1", "growth": "93.1%"}
    ]}
  ]
}
